From PubChem
Only some compounds are listed: those with a hit (about 2.6% of all), similar ones and a draw of the others.
TLR9-MyD88 inh: inhibitors of TLR9-MyD88 association in cells, primary screen, cell-based, CHO, BLA complementation, fluorescence | CCF4 FRET ratio | inhibition, % at 4.98 µM | 340,000 tested, 0.21% active;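 active = inhibition above the mean over all tested compounds plus 3 SD, cut at about 21% in these data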;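 also: 0% = DMSO only wells and 100% = clavulanate BLA inhibitor control wells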
Granule exo inh: LAMP-1 surface exposure blockers, TALL-104 cells – cell-based, flow cytometry, MLPCN library, primary screen; TALL-104 LAMP-1 surface exposure; cells stimulated with thapsigargin and PMA; inhibition, % at 10 µM; 360,000 tested, 0.66% active;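 active = inhibition above about 55%, limit read from the data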
NOD2 RIPK2 PPI: NOD2-RIPK2 binding disruptors in cells, primary screen, fluorescence, CHO cells, BLA complementation; 360,000 tested, 0.38% active; CCF4 ratio; inhibition, % at 4.98 µM; in the data active = inhibition above about 21%;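 also: 0% = vehicle only and 100% = reference blocker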
TLR4-MyD88 BLA: inhibitors of TLR4-MyD88 association in cells, primary screen, cell-based, HeLa CL3-4, BLA complementation, FRET ratio | Toll-like receptor 4 (Homo sapiens) + Myeloid differentiation primary response protein … | HeLa CL3-4 TLR4/MyD88 BLA complementation | inhibition, % at 8.4 µM | 200,000 tested, 0.18% active; in the data active = inhibition above about 25%;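 also: 0% = vehicle and 100% = reference inhibitor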
PRMT1 FP inh: PRMT1 methyltransferase inhibitors, primary screen, biochemical, fluorescence polarization; Protein arginine N-methyltransferase 1 (Homo sapiens), Q99873; recombinant PRMT1, activity-based probe fluorescence polarization; inhibition, % at 2.79 µM; 370,000 tested, 1.3% active;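 active = inhibition above about 21% made by adding two undisclosed values, limit read from the data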
ABHD5-PLIN5 inh: ABHD5-PLIN5 interaction inhibitors, primary screen, cell lysate, split luciferase complementation, luminescence; Perilipin-5 (Homo sapiens) + 1-acylglycerol-3-phosphate O-acyltransferase ABHD5 (Homo …; Split G. princeps luciferase complementation, 4 h; inhibition, % at 4 µM; 360,000 tested, 0.78% active;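 active = inhibition above the mean inhibition across every tested compound plus 3 SD, cut at about 22% in these data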;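 also: 0% = DMSO only wells and the 100% control is not disclosed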
ABHD5-PLIN5 conf: ABHD5-PLIN5 interaction inhibitors, confirmation, biochemical, luminescence | shares compounds with ABHD5-PLIN5 inh | 2,200 tested, 67% active | inhibition, % at 4 µM; in the data active = inhibition above about 23%;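 also: 0% = DMSO vehicle wells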
HNF4 split-luc: HNF4 dimerization inhibitors, counter-screen for ABHD5-PLIN5 interaction inhibitor project, biochemical, split-luciferase complementation, luminescence; 2,200 tested, 77% active; AID 651674, 2012; shares compounds with ABHD5-PLIN5 inh; inhibition, % at 4 µM;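 active = mean inhibition across replicate wells exceeding the computed hit threshold, cut at about 13% in these data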;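 also: light from luciferase halves that rejoin when HNF4 fusion proteins dimerize; 0% = DMSO only wells and the 100% control is not given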
An asterisk follows results filed as active; x = no result shown.

SMILES	TLR9-MyD88 inh	Granule exo inh	NOD2 RIPK2 PPI	TLR4-MyD88 BLA	PRMT1 FP inh	ABHD5-PLIN5 inh	ABHD5-PLIN5 conf	HNF4 split-luc
COc1cccc(NC(=O)CSc2c3c(nc4ccccc24)CCCC3)c1	2.1	7.6	2.6	0.9	11.3	34.2*	39.4*	46.3*
CC(C)CC(NC(=O)OCc1ccccc1)C(=O)NC(Cc1ccccc1)C(=O)CCl (configuration not stated)	-11.3	49.6	-4.2	x	5.3	24.4*	88.3*	88.2*
Cn1c(=O)c2ccccc2n(C)c1=O	x	x	x	x	4.6	x	x	x
COC(=O)c1ccc(/C=C/C(=O)c2ccc(OC)c(OC)c2)cc1	5.9	5.0	7.4	3.1	x	32.9*	65.6*	60.7*
O=C(Oc1ccccc1/C=C\C(=O)c1cc2ccccc2o1)c1ccccc1	-6.9	61.1*	-4.5	7.0	3.7	30.5*	98.7*	100.8*
Cc1cc(F)ccc1S(=O)(=O)N1CCCCC1CCNC(=O)C(=O)NCc1ccccn1 (configuration not stated)	3.2	-6.4	-3.8	x	-3.5	3.5	x	x
CCn1c(SCC(=O)NN=Cc2cc(OC)ccc2OC)nnc1-c1ccc(OC)cc1	x	x	x	x	-0.5	x	x	x
CCCOC(=O)CSc1nnc(-c2cc(OC)c(OC)c(OC)c2)o1	-1.1	-3.7	0.2	15.8	-3.8	74.1*	4.8	3.0
COc1ccc(/C=C2/CSC/C(=C/c3ccc(OC)c(OC)c3)C2=O)cc1OC	-1.2	-4.7	8.3	x	9.4	55.5*	80.8*	67.6*
Cc1ccc(S(=O)(=O)N2CCOCC2)cc1NC(=O)CSc1ccc(Cl)cc1	5.5	-4.5	-4.7	x	-2.1	-8.0	x	x
COC(=O)C1=C(C)N(Cc2ccccc2)C(=NCC(C)C)N[C@H]1c1cccc(C(F)(F)F)c1	-1.1	-2.6	7.4	x	x	24.5*	14.3	1.6
OC1CC2CCC(C1)N2CCCN1c2ccccc2Sc2ccc(Cl)cc21 (configuration not stated)	3.7	3.5	-4.8	x	-2.8	27.1*	18.2	16.1*
Cn1c(COc2ccccc2)nnc1SCC(=O)Nc1ccc(OCc2ccccc2)cc1	x	x	x	x	-1.6	x	x	x
CC(COc1ccc(C#N)cc1F)CN1CCC(C(O)(c2ccccc2)c2ccccc2)CC1 (configuration not stated)	x	x	x	x	-3.1	x	x	x
COC(=O)c1cc(-c2ccc(F)c(Cl)c2)c(=O)n2c1CCC2	x	x	x	x	-0.9	x	x	x
CCC(=O)NC(c1cccs1)c1cc(Cl)c2ccccc2c1O (configuration not stated)	-23.7	16.6	1.0	x	0.3	-10.0	x	x
O=C(C(=O)N1CCC(CNC(=O)C2COc3ccccc3O2)CC1)c1cc2ccccc2o1 (configuration not stated)	x	x	x	x	-2.2	x	x	x
COc1ccc(/C=C/C(=O)c2ccccc2)cc1Cn1nnc2ccccc21	1.7	13.1	1.3	5.7	1.0	30.8*	72.8*	65.8*
COC(=O)c1cc2c(c3c4ccccc4n(S(=O)(=O)c4ccc(OC)cc4)c13)C(=O)N(Cc1ccc(C(F)(F)F)cc1)C2	x	x	x	x	-1.9	x	x	x
CCOC(=O)c1c(C)oc2ccc(O)c(CN(C)C)c12	11.0	6.6	-10.2	-14.2	-0.5	-0.1	x	x
CCN(C(=O)CN1C(=O)S/C(=C\C=C\c2ccccc2)C1=O)C1CCS(=O)(=O)C1 (configuration not stated)	-7.5	-4.8	-8.7	x	2.7	56.4*	16.9	22.0*
Cn1c(=O)c2c3c(sc2n2c(SCc4ccccc4)nnc12)CCCC3	x	x	x	3.9	x	x	x	x
COc1ccccc1Cc1c(-c2ccco2)nc2ccc(C)cn12	x	44.2	-5.4	x	16.9	55.7*	27.1*	48.0*
CCCCCCCCCc1conc1C(=O)/C=C/c1ccco1	x	11.1	-4.3	x	4.3	25.3*	26.2*	20.9*
COc1ccc(NC(=O)Nc2ccc3c(c2)C(=O)N([C@H](C)CO)C[C@H](C)[C@H](CN(C)C)OCCCC[C@@H](C)O3)cc1	x	x	x	x	2.4	x	x	x
SMILES	TLR9-MyD88 inh	Granule exo inh	NOD2 RIPK2 PPI	TLR4-MyD88 BLA	PRMT1 FP inh	ABHD5-PLIN5 inh	ABHD5-PLIN5 conf	HNF4 split-luc
COc1ccccc1Cc1c(-c2ccc(F)cc2)nc2c3ccccc3ccn12	x	x	x	x	-3.0	x	x	x
OC(c1ccccc1)(c1ccccc1)C1CCN(CCCOc2ccc(-c3cncnc3)cc2)CC1	x	x	x	x	-0.2	x	x	x
Cn1cc(C(=O)N/N=C/C(Br)=C/c2ccccc2)ccc1=O	-2.1	1.8	-4.5	10.8	2.9	27.3*	8.0	75.2*
CN(C)CCCNC(=O)/C(=C\c1ccc(-c2ccc(Br)cc2)o1)NC(=O)c1ccccc1	4.4	45.6	9.9	1.6	1.7	24.4*	13.7	3.7
O=[N+]([O-])c1ccc(Cl)c(-c2ccc(/C=N/c3c(-c4ccco4)nc4ccccn34)o2)c1	-7.4	0.1	-8.3	16.6	19.1	3.2	x	x
CCN(CC)Cc1c(O)ccc2c1O/C(=C\C=C\c1ccccc1)C2=O	15.3	-0.3	12.8	x	19.3	41.9*	19.6	20.5*
CC(=O)Nc1ccc(S(=O)(=O)Oc2cccc(/C=C3\SC(N)=NC3=O)c2)cc1	2.5	-1.6	-2.9	12.7	1.5	28.1*	34.6*	22.4*
COc1ccc(-n2nc3c(N4CCC(C(=O)NCc5cccc(C)c5)CC4)nnc(C)c3c2C)cc1	6.2	48.2	13.2	x	-0.2	9.1	x	x
O=C(C=Cc1ccccc1)c1cccs1	-7.3	-5.3	2.2	x	0.3	59.2*	71.3*	63.9*
Cc1cccc(/C=C/C(=O)c2ccc([N+](=O)[O-])o2)c1	4.5	-7.1	6.2	x	12.0	76.8*	103.7*	107.5*
O=C(O)c1cccc(-c2ccc3c(c2)OCO3)c1	2.6	1.8	-1.7	x	-1.1	88.3*	2.5	3.5
N#C/C(=C\c1ccc(N2CCOCC2)o1)C(=O)NCCc1ccccc1	4.0	-0.5	-2.7	12.8	-66.3	24.8*	18.5	31.9*
